# Lassa entry inh = Lassa virus entry inhibition; Lassa virus pseudotype entry inhibition, cell reporter; AID 540256; Potency, µM (doses to about 37.9 µM), for the others: at the highest dose activity change, negative = inhibition, most hits filed as inhibitors; 1.2% of 300,000 active; calls by dose curve; tested in HEK293 cells; note: potency is the fitted concentration of half-maximal effect; % is set by controls: 0 for no effect and ±100 for the full control effect; nearly all actives have a fitted effect of over 50% in size
# Pf growth 48h = inhibits P. falciparum growth in the first generation, 48 h; 5.9% of 310,000 active; AID 504832; P. falciparum luciferase growth in erythrocytes, 48 h; Potency, µM (doses to about 28.7 µM), for the others: at the highest dose activity change, negative = inhibition, most hits filed as inhibitors; note: potency is the fitted concentration of half-maximal effect; % is set by controls: 0 for no effect and ±100 for the full control effect
#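 Firefly luciferase activity from engineered P. falciparum reports growth; inhibitors lower the luminescent signal. Cultures contained 2% hematocrit erythrocytes at 0.1% final parasitemia.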
# MARV entry inh = blocks Marburg virus binding to or entry into cells; AID 540276; Potency, µM (top dose mostly 37.8 µM), inactives show at the top dose activity change, negative = inhibition, usual class: inhibitors; 1.8% of 300,000 active; Marburg virus pseudotyped entry inhibition, cell reporter; calls by dose curve; tested in HEK293 cells; note: potency is the fitted concentration of half-maximal effect; % is set by controls: 0 for no effect and ±100 for the full control effect
# CHX counter = counter-screen for Shiga toxin inhibitors: cycloheximide protein synthesis inhibition | cell reporter, cycloheximide protein synthesis inhibition counterscreen | max response, % | 12% of 300,000 active | AID 2314; in the data active = max response mostly above about 13%, no sharp cut-off; inactive = mostly below about 14%; note: read at 38.3 µM for the half of the compounds with a filed dose; 0% is about no effect
# Pf growth 96h = P. falciparum growth inhibition at 96 hours; P. falciparum luciferase reporter growth, 96 h; Potency, µM (series often up to 28.7 µM), for the others: at the highest dose activity change, negative = inhibition, hits mostly inhibitors; 6.9% of 320,000 active; note: potency is the fitted concentration of half-maximal effect; % is set by controls: 0 for no effect and ±100 for the full control effect
#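 Erythrocytes infected with luciferase-expressing P. falciparum were dispensed at 2% hematocrit and 0.05% parasitemia (final), then incubated with compounds 96 hours at 37 C in 5% CO2. Luminescence after detection reagent addition reported growth.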
# Shiga toxin inh = inhibitors of Shiga toxin in Vero cells; Vero cells, Shiga toxin protein synthesis inhibition reporter; 9.2% of 290,000 active; inhibition, % at 38.7 µM; in the data active = inhibition mostly above about 28%, no sharp cut-off; inactive = mostly below about 43%; note: 0% is about no effect
# Active calls of the source: *; ? = inconclusive; . = no result given; + = active, no number; ! = not confirmed by another sample; [ ] = another dose, or the depositor's remark. This is a sample that favours compounds with a hit; in the whole collection about 19% have one here. Unless noted, calls come from the whole dose curve; as a rule, active = well fitted inhibition curve with a large enough effect; inconclusive = small, poorly fitted or top-dose-only effect, or another doubt; inactive = no such curve, though single readings can be large or run the other way.
SMILES,Lassa entry inh,Pf growth 48h,MARV entry inh,CHX counter,Pf growth 96h,Shiga toxin inh
CCOC(=O)c1ccc(N2C(=O)c3n[nH]c(C)c3C2c2ccc(OC)cc2)cc1 (stereo not drawn),-15%,?,-17%,8,?,-28
CC(=O)c1c(C)[nH]c(C(=O)OC(C)C(=O)Nc2ccc(C)c(S(=O)(=O)N3CCOCC3)c2)c1C (stereo not drawn),.,9.3µM*,.,.,5.2µM*,.
COc1cc(C(=O)Oc2c(CN3CCOCC3)cc(Cl)c3cccnc23)cc(OC)c1OC,.,.,-2%,8,?,-8
O=C(Nc1ccccc1F)c1ccc(Br)o1,18%,54%,17%,55*,14%,+!
CC(=O)c1ccc(NC(=O)c2ccc(N3C(=O)c4cccnc4C3=O)cc2)cc1,0%,16%,11%,22*,-12%,32
Nc1c(-c2ccc(Cl)cc2)cnn1-c1cccc([N+](=O)[O-])c1,25%,32%,20%,19*,428%,87*
Cc1ccc(NC(=O)CSc2nc3ccccc3c(=O)n2CCCC(=O)NCC2CCCO2)cc1 (stereo not drawn),-19%[46.1 µM],-5%,-13%[46.1 µM],2,?,-3
COc1ccc(S(=O)(=O)N2CCN(CC(=O)N3CCc4ccccc4C3)CC2)cc1OC,.,?,.,.,9.3µM*,.
COc1cc(/C=C2/NC(=O)N(c3cccc(Cl)c3)C2=O)ccc1O,-16%[46.1 µM],7.4µM*,?,30,?,23*
CCC(=O)Nc1cccc(C2=NOC3(C2)C[C@@H](C(N)=O)N(C(=O)c2ccccc2C(=O)c2ccccc2)C3)c1 (stereo partly drawn),.,?,.,-4,?,-2
CC1CCCC(C)N1C(=O)COC(=O)c1cc(Br)ccc1Cl (stereo not drawn),0%[46.1 µM],3%,-23%[46.1 µM],1,?,-6
COc1ccccc1Nc1nnc(SCC(=O)c2cc(C)n(CC3CCCO3)c2C)s1 (stereo not drawn),0%,10µM*,3%,-2,4.7µM*,-12
CCN(CC)c1ccc(Nc2nc(N3CCOCC3)c3ccccc3n2)cc1,18µM*,0%,?,-4,.,-18
C#CCN1C(=O)[C@]2(O[C@H](COc3ccccc3)CC3=CCCC32)c2c(Br)cccc21 (stereo partly drawn),.,.,8%[14.2 µM],.,.,.
Cc1nc2ccc(NC(=O)c3cc(S(=O)(=O)N(C)c4ccccc4)ccc3Cl)cc2s1,-29%,1.3µM*,?,-5,0.37µM*,-2
Cc1ccc(SCc2cc(=O)[nH]c(Nc3nc(C)c4cccc(C)c4n3)n2)cc1,-51%[14.3 µM],?,9.2µM*,-1,?,2
COc1cc(-c2nnc(SCC(=O)N3CCCC3)o2)cc(OC)c1OC,-18%,?,5%[46.1 µM],-1,57%,31
O=[N+]([O-])c1ccc2c(c1)nnn2-c1ccccc1,26%[46.1 µM],47%,?,-2,?,22
O=C(CCc1nnc(CCCCc2ccccc2)o1)NCCn1cccn1,.,1%,.,-1,-14%,-19
Nc1c(C(=O)NCCN2CCOCC2)c2nc3ccccc3nc2n1CCc1ccccc1,?,9.3µM*,?,-2,-19%,-11
COc1ccc(CCNC(=O)c2cc3c(=O)n4ccccc4nc3n(CC3CCCO3)c2=N)cc1OC (stereo not drawn),.,?,.,8,?,21
FC(F)(F)c1cccc(NC(=S)NNC(=S)Nc2ccc(Cl)cc2)c1,.,?,.,3,12µM*,25
CC(C)n1c2ccccc2c2cc([N+](=O)[O-])ccc21,5%,?,?,-3,4.7µM*,-9
COc1ccc(Br)cc1/C=N/NC(=O)CNC(=O)C1COc2ccccc2O1 (stereo not drawn),11%[46.1 µM],15%,-22%[46.1 µM],-2,23%,-7
CCCC/C=C1\CCc2c([nH]c3ccccc23)C1=O,23%[46.1 µM],52%,19%[46.1 µM],32*,2%,57*
SMILES,Lassa entry inh,Pf growth 48h,MARV entry inh,CHX counter,Pf growth 96h,Shiga toxin inh
COc1cc(OC)cc(-c2oc3cccnc3c2C#CCCO)c1,.,14%,.,-3,?,1
Cc1cccc(-n2c(N)cc(=O)nc2SCC(=O)NC2CCCCC2)c1,0%,-6%,-3%,-2,-28%,-22
CSc1cccc(NC(=O)COc2ccccc2)c1,19%,51%,2%,40*,.,61
O=c1[nH][nH]c(-c2ccccc2)c1-c1ccccc1,0%[46.1 µM],.,2%[46.1 µM],.,.,.
COc1cc(OC)c2c(N)c(C#N)c(C(F)(F)C(F)(F)F)nc2c1,2%,.,-3%,-3,42%,-11
Cc1ccc(NC(=O)c2ccc(OC(F)(F)F)cc2)cc1S(=O)(=O)N(C)C,?,-29%,?,12*,?,8
CCOc1ccc(OCCC(=O)N(CC(=O)Nc2ccccc2C(F)(F)F)Cc2ccco2)cc1,1%,?,?,.,?,.
Cc1ccc(NC(=O)COC(=O)CN2CCCCCC2=O)cc1C,.,?,.,.,-9%,.
COc1ccc(Br)cc1CNC(=O)CCCc1cn(C)c2ccccc12,-30%,-7%,-4%,-3,12µM*,-9
O=C(Nc1cccc(O)c1)c1cc(-c2ccccc2F)no1,0%[46.1 µM],.,.,.,.,.
CC(C)CCNC(=O)c1cc2c(s1)-c1ccccc1S(=O)(=O)C2,?,13%,-17%[46.1 µM],16*,-9%,15
COc1ccc(OC)c(S(=O)(=O)NCc2cc(-c3ccccc3)no2)c1,?,-18%,0%[46.1 µM],-1,?,-4
Cc1cccc(NC(=O)CCN2CCC(C(N)=O)CC2)c1,.,22%,.,-4,6.6µM*,-24
NC(=O)N/N=C/c1ccc(-c2cccc(C(F)(F)F)c2)o1,.,34%,.,48,74%,38*
O=C(COc1ccccc1C(=O)c1cnn(-c2ccccc2)c1)Nc1ccc2ccccc2c1,7%,35%,?,57*,-10%,20
Cc1ccc(C(=O)N/N=C\c2ccc(-c3ccc([N+](=O)[O-])cc3)o2)cn1,-15%[46.1 µM],?,-2%[46.1 µM],5,6%,26
Cc1cccc(-c2nnn(Cc3nnc(NC(=O)c4ccccc4)s3)n2)c1,-6%,3%,-8%,-2,79%,-3
CCOC(=O)c1sc(NC(=O)CN2C(=O)NC3(CC(C)CC(C)(C)C3)C2=O)cc1C (stereo not drawn),-10%[46.1 µM],2.6µM*,?,.,3.7µM*,.
COC(=O)c1ccc(C(=O)Nc2nc3cc(N)c(C)cc3s2)cc1,5%[46.1 µM],-8%,-11%[46.1 µM],-1,20%,18
COc1ccc(Cn2nnnc2CN2CCc3ccccc3C2)cc1,-29%,.,?,-7,13µM*,-15
O=C(O)c1ccc(N/N=C/c2cc3ccccc3nc2Cl)cc1,.,185%,.,38*,207%,84*
CC1(C)Cc2cccc(OCC(=O)OCC(=O)Nc3ccccc3)c2O1,2%,3%,21%,.,24%,.
O=C(Oc1ccc(Oc2ccccc2)cc1)N1CCC(O)CC1,5%,29%,-2%,52*,44%,60*

# High-throughput results: PubChem, National Center for Advancing Translational Sciences (NCATS)
